# A selection: hits, their analogues and other compounds. The true share with any hit is near 7.9%.
# SW480 rereplic – DNA re-replication induction in SW480 cells; actives 1.8% (n = 340,000); AID 624297; SW480 DNA re-replication, Hoechst DNA content imaging, 48 h; Potency, µM (doses to about 46.1 µM), for the others: at the highest dose re-replication activation, usual class: activators; also: % of control where 0% means no effect; nearly all actives have a fitted effect of over 55% in size
#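 250 cells/well; 23 nL cpd via pin tool; 48 hr, 37 C, 5% CO2; Hoechst 40 min; imager read of total nuclear intensity, ex 405/em 500-530 nm.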
# KB-3-1 cytotox – kills parental KB-3-1 adenocarcinoma cells; KB-3-1 viability, CellTiter-Glo ATP luminescence, 72 h; Potency, µM (highest dose often 46.1 µM), most hits filed as cytotoxic; actives 1.4% (n = 400,000); AID 1347075; also: % is scaled to controls: 0 for no effect and ±100 for the full control effect; nearly all actives have a fitted effect of over 60% in size
#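 Cells are dispensed, compounds pinned in, plates held at 37 °C for 72 h, then CellTiter-Glo is added and luminescence read after 10 minutes. Cell line: parental KB-3-1 in phenol-red-free DMEM, 10% FBS.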
# HT1080 IDH1KD tx – kills HT-1080 cells with IDH1 knockdown; HT-1080 IDH1 knockdown viability, ATP luminescence, 48 h; Potency, µM (doses to about 46.1 µM), for inactives: at the top dose activity, negative = toxicity, actives largely listed as cytotoxic; actives 2% (n = 360,000);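 also: 0% = DMSO wells and -100% = cell-free medium wells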
#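 In this qHTS, HT-1080 cells depleted of IDH1 are exposed for 48 h at 37 °C to compound titrations. Toxicity is scored from CellTiter-Glo luminescence, with DMSO as full viability and medium alone as none.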
# KB-V1 cytotox – kills drug-selected multidrug resistant KB-V1 cells; Potency, µM (titrated, usually from 46.1 µM), hits mostly cytotoxic; actives 3.4% (n = 400,000); KB-V1 MDR cells viability, CellTiter-Glo, 72 h; also: % is scaled to controls: 0 for no effect and ±100 for the full control effect; nearly all actives have a fitted effect of over 60% in size
#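 KB-V1 cells (P-gp-expressing MDR subline of KB-3-1) in phenol-red-free DMEM with 10% FBS were exposed to library compounds over a concentration series for 72 h at 37 degrees C. Viability read by CellTiter-Glo luminescence; concentration-effect curves fitted after normalization.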
# HT1080-NT tox – kills 2HG-producing HT-1080-NT fibrosarcoma cells. HT-1080-NT fibrosarcoma viability, CellTiter-Glo ATP luminescence, 48 h. Potency, µM (series often up to 46.1 µM), without a hit: top-dose activity, negative = less viability, hits mostly cytotoxic. actives 1.6% (n = 360,000);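 also: NT is the 2HG producing partner of a matched IDH1 knockdown line; 0% = DMSO-treated cells and -100% = media-only wells without cells; nearly all actives have a fitted effect of over 55% in size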
#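 Read-out is CellTiter-Glo luminescence after 10 minutes at room temperature, following 48 hours' compound treatment of HT-1080-NT cells (750 cells/well, RPMI, 5% FBS, 37 degrees C).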
# MCF10A rerep – DNA re-replication induction in MCF 10a cells. MCF 10A DNA re-replication, Hoechst nuclear intensity, 48 h. Potency, µM (titrated, usually from 46.1 µM), without a hit: top-dose activity, positive = re-replication, usual class: activators. actives 2.9% (n = 350,000). AID 624296; also: % of control where 0% means no effect; nearly all actives have a fitted effect of over 50% in size
# The depositor's hits bear a star; i = inactive; ? = inconclusive; nt = no result shown; ! = not confirmed by another sample; [ ] = another dose, or the depositor's remark. Calls follow the shape of the dose curve; as a rule, active = well fitted curve in the direction sought with a large enough effect; inconclusive = small, poorly fitted or top-dose-only effect, or another doubt; inactive = no such curve, though single readings can be large; an effect the other way counts as inactive or inconclusive. Potency is read from the fitted curve at half-maximal effect.
SMILES,SW480 rereplic,KB-3-1 cytotox,HT1080 IDH1KD tx,KB-V1 cytotox,HT1080-NT tox,MCF10A rerep
Cn1c(SCc2ccc(Cl)cc2)nnc1-c1ccc(NC(=O)CCc2ccccc2)cc1,nt,i,nt,i,nt,nt
Cc1ccc(C(=O)c2cc([N+](=O)[O-])ccc2N2CC(C)OC(C)C2)cc1 (stereo not given),11.6µM*,i,?,?,18.4µM*,22.0%
C[C@@H]1CN([C@@H](C)CO)C(=O)Cc2cc(NC(=O)Nc3ccc(F)cc3)ccc2O[C@@H]1CN(C)Cc1ccc(Cl)c(Cl)c1,-27.1%,?,?,?,18.4µM*,20.3%
CC1CC(O)CC(C)(C)C1 (stereo not given),6.0%,nt,nt,nt,nt,2.1%
CCS/C(N)=N/N=C/c1cc(C)ccc1O,?,i,?,i,-3.2%,8.4%
CCOC(=O)c1cccc(NC(=O)C2(S(=O)(=O)c3ccc(C)cc3)CC2)c1,-8.1%,i,-7.6%,18.4µM*!,5.3%,-0.1%
CN(C(=O)COc1ccccc1C(=O)NCCc1ccccc1)c1ccccc1,2.0%,i,17.5%,5.17µM*,13.2%,17.8%
CCc1ccc(NC(=S)N(Cc2ccc(Cl)cc2)Cc2ccc(C(=O)O)cc2)cc1,-3.1%,i,-15.3%,i,-9.3%,16.4%
Cc1ccc2nc(N3CCN(Cc4nnnn4C4CCCC4)CC3)c(C#N)cc2c1,-6.3%,i,-5.0%,20.6µM*,-13.3%,?
CCCCNc1c(-c2ccc(-c3cccc(Cl)c3)cc2)nc2ccccn12,-19.5%[9.22 µM],?,?,?,?,?
c1ccc2ncccc2c1,-2.8%,?,0.6%,i,-1.8%,14.0%
CCN(CC)c1ccc(NC(=O)c2sc3ccccc3c2Cl)cc1,nt,i,nt,i,nt,nt
COc1cc(-c2ccc(NC(C)=O)c(OC)c2)ccc1NC(C)=O,-0.4%,i,-11.9%,i,-19.7%,9.0%
Cc1ccc(C)c(N2CCN(Cc3nnnn3C3CCCCC3)CC2)c1,14.3%,i,-3.1%,23.1µM*,-2.7%,?
COCCCn1c2nc3ccccc3nc2c2c(=O)n(CC3CCCO3)cnc21 (stereo not given),3.3%,i,3.6%,i,0.7%,6.5%
Cc1c(/C=C/C(=O)c2cccs2)cnn1C,?,i,-4.2%,i,-11.3%,20.6µM*
O=C(CN1CCN(c2ncc(C(F)(F)F)cc2Cl)CC1)NCCNc1ncc(C(F)(F)F)cc1Cl,?,i,18.4µM*,?,?,18.4µM*
COc1ccc(-c2c(C(F)(F)F)oc3cc(OCC(=O)Nc4ccccc4C(F)(F)F)ccc3c2=O)cc1OC,2.8%,i,1.7%,?,6.9%,8.2µM*
COc1ccc(Nc2c(-c3ccccn3)nc3ccc(Cl)cn23)cc1,nt,i,nt,i,nt,nt
CC(=O)N1CCc2cc(Br)cc(S(=O)(=O)CCC(=O)Nc3ccc(C)cc3Cl)c21,nt,i,nt,i,nt,nt
O=C(NCC1CCCO1)c1ccc(Br)c(S(=O)(=O)N2CCOCC2)c1 (stereo not given),-7.8%,i,0.2%,i,13.1%,-13.6%
Cc1cc(=O)oc2cc(OCC(=O)NCCc3c[nH]c4ccc(F)cc34)ccc12,13µM*,i,12.6%,?,4.8%,14.2%
O=C(O)c1cnc2ccc(Cl)cc2n1,nt,i,-6.0%,i,-0.1%,nt
Cc1nc2ccccc2c(=O)n1NC(=O)COc1ccccc1,-3.8%,i,1.0%,i,10.0%,?
O=c1ccc2cc(S(=O)(=O)NCc3ccc(Cl)cc3)ccc2[nH]1,nt,i,nt,i,nt,nt
Cc1cc(OCCCN2CCC(C(O)(c3ccccc3)c3ccccc3)CC2)ccc1Br,nt,?,?,20.6µM*,16.4µM*,nt
